Our source for the sensor-assay potency score (higher = more potent) values is the OligoGym collection.
Note: reference of the scale not given here.

The first assay addresses AMOTL1. Briefly: pooled miR-30 sensor sort-seq; sequence = guide strand. Conditions: shRNA.
The sequence TTTCTCAACATATGCTTGCTTC showed a sensor-assay potency score (higher = more potent) of -0.629.
Turning to TTTTTCAAACTTGTGGAGCTTG, the sensor-assay potency score (higher = more potent) came out at 0.0773.
On the same count and under the same terms, next, TAGACTTGACCAGACTTTCATA: -0.788.

Another assay has as its target AMPH. The assay is described as above. To be noted: shRNA.
For the sequence TTGTCTGTGAAGGTGACCGAGG, the sensor-assay potency score (higher = more potent) was -0.658.
Still for that read-out and setting: next, TTTTTGATGGAAGTCTTCCCAC: -0.336.
As to AAACTCTTCAAACACTTTCTGT, the sensor-assay potency score (higher = more potent) was -0.65.
On the same count and under the same terms, next, TACTTTAGAACAATCTGTGAAG: -0.229; TTGATTGCTGCTAAATATCCTC: -0.275.
Take TTGTGAATAATGAAGTATCCTG: the sensor-assay potency score (higher = more potent) is -0.215.
On the same count and under the same terms, the same measure for TTTTACTTTAGAACAATCTGTG: 0.225; for TAGTCCACTAGCTTCCTGCTGC: 0.262; for TCATAGTCCACTAGCTTCCTGC: -0.747.
In turn, TGATTTGGACTTGCTGTCGGGC displayed a sensor-assay potency score (higher = more potent) of -0.73.
Same read-out and setting: next, TAACATAAAATCCAACTCGTCT: -0.296; TAAATGAACCACCAGAAGCCGG: -1.23; TTTTTTGCACACATGCTCCATT: -0.524.
The same measure, in the same setting: the same measure for TTACTTTAGAACAATCTGTGAA: -0.181; for TTCTGGAACAAAGTTGTCCTCA: -0.205; for TTTACTTTAGAACAATCTGTGA: -0.223.
Same read-out and setting: next, TAATTCATCACATCTTCTGCAG: -0.0381; TTGCTGCTAAATATCCTCGGAG: -0.441; TTTCCTTATGAAACTTGGCTTC: -0.107.
Sequence TTAACATAAAATCCAACTCGTC had a sensor-assay potency score (higher = more potent) of -0.669.
In turn, TTCTTCGAACTGTTCGTCTTTT displayed a sensor-assay potency score (higher = more potent) of -0.66.
Still for that read-out and setting: next, TAGAGATTCGACTCTCATCCTT: 0.077.
TCTGCATACACATAGATCCAGG yielded a sensor-assay potency score (higher = more potent) of -1.05.
On the same count and under the same terms, the same measure for TAACAAAAGTGAACTCTTCAGG: -0.296.
